Assay results reported in PubChem BioAssay.
Activity calls are given as the source filed them.

Assay: E. coli acrAB mutant growth effects, primary screen, E. coli filamentation inducers, strain DRC39, OD650, 48 h (AID 1179);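 also: screen aims at cell division blockers that make cells filament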
Conditions: E. coli DRC39 delta-acrAB growth, higher = more signal, called active from +8 up or from −8 down

Compound | z-score
C=C(COC)/C(=C/C[C@H](OC(=O)c1ccncc1)c1ccc(CO)o1)c1cc(C(=O)OC)ccc1OC | 0.0389 (inactive)
CS(=O)(=O)CCOC(=O)C1=CC(CCCO)=CC(c2cccs2)N(Cc2cccc(OC(F)(F)F)c2)C=C1C(=O)OCCS(C)(=O)=O (configuration not stated) | -0.0926 (inactive)
CCCNC(=O)[C@@H]1c2ccccc2C(=O)N(Cc2ccccc2Cl)[C@H]1c1ccc(CO)cc1 | 0.829 (inactive)
CCc1cccc(NC(=O)O[C@H]2[C@H](OC(=O)Nc3ccc4c(c3)OCO4)[C@@H](OC(=O)Nc3ccc4c(c3)OCO4)[C@@H](OC)O[C@@H]2CO)c1 | 0.494 (inactive)
COC(=O)[C@@]1(Cc2ccc(OC)cc2)[C@H]2c3cc(C(=O)N4CCCC4)n(Cc4cc(F)c(F)c(F)c4)c3C[C@H]2CN1C(=O)c1ccccc1 | -0.254 (inactive)
CN(C)C(=O)[C@@]1(Cc2ccccc2)N=C(c2ccc(OCCCO)cc2)O[C@H]1c1ccccc1CN=[N+]=[N-] | -0.139 (inactive)
COc1ccc([Si](C)(C)[C@@H]2[C@@H](CCO)O[C@]3(C(=O)N(Cc4ccc(NC(C)=O)cc4)c4ccccc43)[C@H]2C)cc1 | -0.937 (inactive)
O=C1O[C@@H](c2ccccc2)[C@@H](c2ccccc2)N2[C@@H](c3ccc(O)cc3)[C@]3(C(=O)Nc4ccccc43)[C@@H](C(=O)O)[C@H]12 | -0.831 (inactive)
O=C1c2ccccc2[C@@]2(Cc3ccccc3N(C3CC3)C2=O)[C@H](c2ccc(CO)cc2)N1Cc1ccccc1C(F)(F)F | -0.136 (inactive)
O[C@@H](Cc1ccccc1)[C@H]1C2C=CCCC(c3ccccc3)=C2CN1Cc1cccc(Cl)c1 (some centres not stated) | 1.85 (inactive)

Assay: RPMI8226 myeloma cell viability, profiling panel, resazurin fluorescence, basal, 24 h, PK04 Diversity Set (AID 1180);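 also: RPMI8826 multiple myeloma cell line at 5000 cells per well; test concentration not given here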
Conditions: higher = more signal

Compound | z-score
CCCC=C(CCC)[C@@H](NC(=O)c1ccc(-c2ccccc2)cc1)c1ccc(C(=O)OC)cc1 | -0.361
COC(=O)[C@@]1(Cc2ccccc2)[C@H]2c3cc(C(=O)N4CCCC4)n(Cc4ccccn4)c3C[C@H]2CN1C(=O)c1ccccc1 | -2.32
O=C(CS)NCCCCCNC(=O)[C@@H]1C[C@@H]2C(=O)N[C@@H](Cc3ccccc3)C(=O)N2[C@@H]1c1ccc(O)cc1 | 0.252
CC(C)C[C@@H]1NC(=O)[C@H]2C[C@@H](C(=O)NCCCCCCN(C)C)[C@@H](c3cccc(OCCO)c3)N2C1=O | -0.992
COCCCNC(=O)[C@@]1(CCS(=O)(=O)c2ccccc2)N=C(c2ccc(OCCCO)cc2)O[C@H]1c1ccccc1 | 0.806
Cc1ccc(S[C@]2(C(=O)NCC(F)(F)F)CC(=O)N(Cc3ccccc3Cl)[C@@H]2c2ccc(CO)cc2I)cc1 | -2.02
O=C1O[C@@H](c2ccccc2)[C@@H](c2ccccc2)N2[C@@H](c3ccc(OCCO)cc3)[C@]3(C(=O)Nc4ccc(C#CCCO)cc43)[C@@H](C(=O)N3CCCCCCC3)[C@H]12 | 1.55
CCOC(=O)C1=CCC(c2cc3ccccc3[nH]2)NC1 (configuration not stated) | -0.613
O=C1NC(=O)C2C1C=CC(C(O)Cc1ccccc1)N2Nc1ccccn1 (configuration not stated) | -0.448
C#C[C@@H]1Oc2ccccc2S(=O)(=O)N2CCC[C@H]12 | -0.776
COc1ccc([Si](C)(C)[C@H]2[C@H](CCO)O[C@@]3(C(=O)N(Cc4cccc(NC(=O)[C@H](C)O)c4)c4ccccc43)[C@@H]2C)cc1 | -6.16
C=CCOC(=O)[C@H]1[C@@H]2C(=O)O[C@@H](c3ccccc3)[C@@H](c3ccccc3)N2[C@@H](c2ccc(OCCOC(=O)[C@H]3C[C@H]4C(=O)N5CCC[C@H]5C(=O)N4[C@H]3c3cccc(OCCO)c3)cc2)[C@]12C(=O)Nc1ccc(I)cc12 | 0.0614
C=C(/C(=C/C[C@@H](OC(=O)c1ccncc1)c1ccc(OCCO)cc1)c1cnc2ccccc2c1)C(C)C | 0.206
O=C1C[C@]2(c3ccc([N+](=O)[O-])cc3)C(=O)N(CCN3CCOCC3)c3cc(CO)ccc3[C@H]2N1CC12CC3CC(CC(C3)C1)C2 | -0.391
CC(C)C[C@@H]1NC(=O)[C@H]2C[C@@H](C(=O)O)[C@@H](c3ccc(O)cc3)N2C1=O | 0.453
COCCOC(=O)N1C(=O)[C@@]2(c3cc(C#Cc4ccc(OC)cc4)ccc31)[C@H](c1ccc(O)cc1)N1[C@H](c3ccccc3)[C@H](c3ccccc3)OC(=O)[C@H]1[C@@H]2C(N)=O | -2.3
CC(C)NC(=O)[C@@]1(C)c2ccccc2C(=O)N(Cc2cc(F)cc(C(F)(F)F)c2)[C@H]1c1ccc(CO)cc1 | -0.744
